Reference: PubChem BioAssay (NCI)
The panel holds about 83,000 compounds, 20% with a hit somewhere; the sample as a whole holds those more often.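 Single-dose data. Exposure time 48 hours. Values below 10 considered active.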 Values without a mark were called inactive. Calls of active or inactive are those of the source.

Test system: MDA-MB-468 breast
Assay: NCI-60 one-dose screen, 48 h (100 = growth as untreated, 0 = no growth, -100 = all killed)
Details: 10 µM unless noted

Compound | growth
C[C@]12CC[C@H]3[C@@H](CC4SC(N)=NC45C/C(=N/NC(N)=O)CC[C@]35C)[C@@H]1CCC2=O (some centres not stated) | -46.2% (active)
CC(=O)OCC1O[C@@H]([S-])C(OC(C)=O)[C@H](OC(C)=O)[C@@H]1OC(C)=O.[Au+].c1ccc(CN2[CH-]N(Cc3ccccc3)C(c3ccccc3)=C2c2ccccc2)cc1 | -61.7% (active)
CC(=O)O[C@H](C[C@H](C(C)C)N(C)C(=O)[C@@H](NC(=O)[C@H]1CCCCN1C)C(C)(C)C)c1nc(C(=O)N[C@@H](Cc2ccccc2)C[C@H](C)C(=O)O)cs1 | 4.72% (active)
CCCCOc1ccc(C(N)Cc2ccccc2)cc1 (configuration not stated) | 76.2%
CC[CH2][Pb]([CH2]CC)([CH2]CC)[O]C(=O)C(F)(F)F | -90.1% (active)
CC(=O)O[C@H]1CCC2(C)C(=CCC3C2CCC2(C)/C(=N/OC(=O)c4ccc(N(CCCl)CCCl)cc4)CCC32)C1 (some centres not stated) | 79.9%
CC[C@H](C)[C@H](NC(=O)[C@H]1CCCCN1C)C(=O)N(C)[C@H](C[C@@H](OC(C)=O)c1nc(C(=O)N[C@@H](Cc2ccccc2)C[C@H](C)C(=O)OC)cs1)C(C)C | -7.99% (active)
